Consider 97 compounds from PubChem BioAssay AID624296 (National Center for Advancing Translational Sciences (NCATS), 2012).

Structures are written as SMILES. The campaign covered roughly 350,000 compounds. About 9,900 (2.8%) were called active. Entries that show only a call come without a potency. Inconclusive results (about 15%) are left out. This is one part of a sample in which actives are shown more often than they occur. The call rests on the fitted dose curve; in most records, active means well fitted activation curve with a large enough effect; inconclusive means small, poorly fitted or top-dose-only effect; inactive means no such curve, though single readings can be large or run the other way.
Potency means the concentration at half of the fitted maximal effect.

The nature of the assay: A quantitative high throughput screen for small molecules that induce DNA re-replication in MCF 10a normal breast cells. Further: nearly all actives have a fitted effect of over 50% in size. The conditions noted are these: MCF 10A DNA re-replication, Hoechst nuclear intensity, 48 h; series mostly up to 46.1 µM.
Turning to `COc1ccc(S(=O)(=O)N2CCN(c3cnccn3)CC2)cc1`, the Potency entry is “inactive”.

Regarding `O=C(/C=C/c1ccccc1[N+](=O)[O-])NCC1CCCO1` (configuration not stated), the Potency result is “inactive”.

With `COc1ccc(NC(C)=O)cc1NC(=O)CN1CCN(C2c3ccccc3-c3ccccc32)CC1`, the Potency was 20.6 µM (active).

In the case of `CCOC(=O)C1=C(CC)Nc2ccccc2N=C1N`, the Potency entry is “inactive”.

As for `CCc1ccc(CNC(=O)C2CC(=O)N(CCc3ccc(C)cc3)C2)cc1` (configuration not stated), the Potency entry is “inactive”.

For the compound `COc1ccc(C2=NN(C(=O)c3ccccc3C(=O)O)C(c3ccccc3O)C2)cc1` (configuration not stated), the Potency result was “inactive”.

As to `COc1ccc(CNc2nnnn2C)cc1`, the Potency entry was “inactive”.

With `O=C(NOCc1ccccc1)c1cccc([N+](=O)[O-])c1`, the Potency result was “inactive”.

As to `O=C(O)C1=C[C@H](c2cccs2)C[C@H](OCCCCO)O1`, the Potency result was “inactive”.

As to `COc1ccccc1S(=O)(=O)NCc1ccc(C(=O)N(C)Cc2ccc(F)cc2)cc1`, the Potency entry is “inactive”.

Take `COC(=O)Cc1csc(Nc2c(C)n(C)n(-c3ccccc3)c2=O)n1`: the Potency result is “inactive”.

Regarding `CCOC(=O)N1CCN(C(=O)C2CCCN(c3ncnc4c3sc3cccc(F)c34)C2)CC1` (configuration not stated), the Potency result was “inactive”.

As to `O=C(OCc1ccccc1)c1ccc(O)cc1`, the Potency entry is “inactive”.

For `COc1ccc(C2CC(=O)Nc3sc(=N)c4c(N)c(C#N)c(N)nc4c32)cc1OC` (configuration not stated), the Potency entry was “inactive”.

For the compound `OCC[C@H]1C[C@@H](O)[C@H](O)[C@@]2(OCCc3ccccc32)O1`, the Potency result was “inactive”.

Take `OCc1ccc(-c2ccccc2)c(-c2ccccc2)c1`: the Potency is 23.1 µM (active).

For `Cc1occc1-c1nnc(SCC(=O)NC2(C#N)CCCC2)n1C`, the Potency entry was “inactive”.

`CCOc1ccc(C(=O)NCC(=O)N2CCN(c3ccc(C(F)(F)F)cn3)CC2)cc1`: the Potency entry was “inactive”.

Consider `O=C(Nc1ccc(Br)cn1)c1ccc([N+](=O)[O-])cc1Cl`, for which the Potency entry was “inactive”.

As to `O=C(Nc1c(Br)cc2c(c1Br)Cc1ccccc1-2)C(F)(F)F`, the Potency entry is “inactive”.

Consider `COCCOC(=O)c1[nH]c2c(c1C)C(=O)CC(c1ccc(OC)cc1)C2` (configuration not stated), for which the Potency entry was “inactive”.

With `Cc1nn(-c2ncccn2)c2c1C(=O)CC(C)(C)C2Br` (configuration not stated), the Potency result is “inactive”.

In the case of `COc1ccc(C2=NN(c3ccccc3)C(c3cccs3)C2)cc1` (configuration not stated), the Potency was 3.26 µM (active).

For the compound `COc1ccccc1CNC(=O)c1cc(=O)c2ccccc2o1`, the Potency entry was “inactive”.

Regarding `CCC(C)CCN1CCN=C1N(C)C` (configuration not stated), the Potency entry was “inactive”.

For `COc1cc(OC)cc(-c2c(C#Cc3ccsc3)c3cc(-c4ccc(SC)cc4)ccc3n2C)c1`, the Potency entry was “inactive”.

`CCC(C)NC(=O)c1ccc(NC(=O)CC2SC(N3CCCCC3)=NC2=O)cc1` (configuration not stated): the Potency entry is “inactive”.

In the case of `Cc1ccc(/C=N/NC(=O)c2sccc2OCc2ccc(F)cc2)cc1`, the Potency is 6.51 µM (active).

Turning to `O=C(Nc1nnc(CCc2ccccc2)s1)C1CCCO1` (configuration not stated), the Potency entry is “inactive”.

As to `CCS(=O)(=O)Nc1ccc(C2=NN(C(C)=O)C(c3cccs3)C2)cc1` (configuration not stated), the Potency is 9.2 µM (active).

As for `Cc1nc(N2CCOCC2)sc1C(=O)NN`, the Potency result is “inactive”.

For `Cc1ccc(NC(=O)N2CCC(c3nc4c(nnn4Cc4c(F)cccc4Cl)c(=O)[nH]3)CC2)cc1`, the Potency entry is “inactive”.

As to `COc1ccc(OCCNC(=O)c2cc(C3CC3)nc3c2cnn3C(C)C)cc1`, the Potency entry is “inactive”.

With `O=C(CC1SC(N2CCOCC2)=NC1=O)Nc1ccccc1F` (configuration not stated), the Potency entry is “inactive”.

Turning to `Cc1ccc(Nc2nnc(SC(C)C(=O)NC3CC3)s2)cc1` (configuration not stated), the Potency result is “inactive”.

Turning to `CC(=O)c1ccc(S(=O)(=O)NCCC(=O)N2CCN(c3ccccn3)CC2)cc1`, the Potency result was “inactive”.

As to `O=C(CSc1nc2[nH]ncc2c(=O)[nH]1)Nc1ccc(F)cc1`, the Potency result is “inactive”.

In the case of `CCN(C[C@H]1N[C@@](Cc2ccccc2)(C(=O)OC)[C@H]2C(=O)N(Cc3ccccc3)C(=O)[C@@H]12)C(=O)c1ccc(C)cc1`, the Potency result was “inactive”.

As for `O=C1CSC(=S)N1c1ccc(O)cc1`, the Potency was 16.4 µM (active).

Consider `O=C(COC(=O)c1ccc(O)cc1O)NC(=O)c1ccccc1`, for which the Potency entry was “inactive”.

As to `COC(=O)COc1cccc2c(=O)n(CC(=O)NCc3ccccc3)ccc12`, the Potency is 2.59 µM (active).

Regarding `NS(=O)(=O)c1ccc(CNC(=O)c2cccc(S(=O)(=O)N3CCc4ccccc43)c2)cc1`, the Potency result is “inactive”.

Consider `CCCCC(=O)N/N=C(\C)CC(=O)Nc1cc(Cl)ccc1OC`, for which the Potency entry was “inactive”.

Take `O=c1nc(NO)ccn1C1CCCO1` (configuration not stated): the Potency entry is “inactive”.

Consider `O=C(COC(=O)c1ccccc1O)NCc1ccco1`, for which the Potency entry is “inactive”.

`O=C(c1c(F)cccc1Cl)N1CCN(S(=O)(=O)c2ccc3c(c2)OCCCO3)CC1`: the Potency entry is “inactive”.

As for `O=C(N[C@H]1C/C=C\C(c2cccc(F)c2)N(Cc2ccccc2)C(=O)C1)OCC1c2ccccc2-c2ccccc21` (some centres not stated), the Potency entry is “inactive”.

In the case of `COC(=O)c1ccc(CNC(=O)c2ccc(S(=O)(=O)N3CCCCCC3)cc2)cc1`, the Potency entry is “inactive”.

Take `CCOC(=O)c1c(-c2ccccc2)oc2ccc(OCC(=O)NN)cc12`: the Potency result is “inactive”.

For the compound `COc1cc(/C=C/C(=O)OCC(=O)NCCCc2ccccc2)ccc1O`, the Potency result is “inactive”.

`CC(=O)OC1CCC2(C)C(=CCC3C4CC(=O)N(O)C(=O)C4(C)CCC32)C1` (configuration not stated): the Potency entry is “inactive”.

As to `Cc1cccc(C(=O)NCCCN(C)CCCNC(=O)c2cccc(C)c2)c1`, the Potency entry is “inactive”.

For `CC(C)(C)OC(=O)N[C@H](C(=O)OC(C)(C)C)c1ccc(Br)cc1`, the Potency entry is “inactive”.

With `Cc1cccc(-n2ncc(Cl)c(Cl)c2=O)c1`, the Potency is 3.26 µM (active).

Consider `CCOc1ccccc1NC(=O)CCc1ccc(C)o1`, for which the Potency entry is “inactive”.

Regarding `O=C1c2cccc3c([N+](=O)[O-])ccc(c23)C(=O)N1CC1CCCO1` (configuration not stated), the Potency was 18.4 µM (active).

As to `Cc1oc2c(F)c(F)c(F)c(F)c2c1S(=O)(=O)Nc1cccc(C(F)(F)F)c1`, the Potency is 16.4 µM (active).

Regarding `Cc1cccc(NC(=S)NC(=O)c2ccc(Br)o2)c1`, the Potency result is “inactive”.

`Cc1ccc(N2C(=O)S/C(=C/c3cn(C)c4ccccc34)C2=O)cc1`: the Potency result is “inactive”.

Take `COc1ccc(OC)c(NC(=O)COC(=O)Cc2ccsc2)c1`: the Potency result was “inactive”.

Turning to `COc1ccc(-c2nnc(SC(C)C(=O)NC3CC3)o2)cc1` (configuration not stated), the Potency result was “inactive”.

On to `O=c1c(Cl)c(NC2CC2)cnn1-c1ccccc1`, for which the Potency entry was “inactive”.

Consider `COc1ccc(C(=O)Nc2ccc(C3(C#N)CCCC3)cc2)cc1OC`, for which the Potency was 20.6 µM (active).

On to `Cc1ccc(OCc2nc(C#N)c(N3CCCC3)o2)cc1`, for which the Potency result was “inactive”.

On to `FC(F)(F)c1cc(-c2cccs2)nc(NCc2ccco2)n1`, for which the Potency result was “inactive”.

Regarding `O=C(/C=C/c1ccco1)NC(=S)N1CCCCC1`, the Potency result is “inactive”.

Turning to `O=C(Nc1ccccc1)/C(=C/c1ccc([N+](=O)[O-])cc1)NC(=O)c1ccccc1`, the Potency entry is “inactive”.

For the compound `S=C1SCN(CCN2CCOCC2)CN1Cc1ccccc1`, the Potency result was “inactive”.

On to `COC(=O)c1sc(N2CCN(Cc3ccccc3)CC2)nc1N`, for which the Potency result is “inactive”.

As for `Cc1oc2c(c1C(=O)N1CCOCC1)C(=O)c1ccccc1C2=O`, the Potency is 16.4 µM (active).

For the compound `COC(=O)CSC1=C(C#N)C(c2ccccc2OC)C(C(=O)OC)C(=O)N1` (configuration not stated), the Potency entry is “inactive”.

In the case of `CCc1ccccc1OCC(=O)Nc1ccc(C)c(S(=O)(=O)N2CCCCCC2)c1`, the Potency result was “inactive”.

Turning to `COCCN1C(=O)N[C@@H](c2ccccc2)C(C(=O)OC)=C1C`, the Potency result was “inactive”.

Take `Cc1cc(C)c2c3c(sc2n1)C(c1ccccc1)C(C#N)=C(N)O3` (configuration not stated): the Potency is 2.82 µM (active).

Regarding `O=C(CNCCC1=CCCCC1)Nc1ccccc1N1CCCCCC1`, the Potency is 20.6 µM (active).

For the compound `Cc1ccc(NC(=O)COC(=O)C2CC2)cc1S(=O)(=O)N1CCOCC1`, the Potency entry was “inactive”.

As to `CCOC(=O)N1CCN(C(=O)c2ccccc2N(Cc2ccccc2)S(=O)(=O)c2ccc(OC)cc2)CC1`, the Potency was 13 µM (active).

Consider `COc1ccc(/C=C/C(=O)N2CCCC2)cc1OC`, for which the Potency result is “inactive”.

For the compound `CCc1cccc(NC(=O)COC(=O)c2cc(=O)c3ccccc3o2)c1`, the Potency entry was “inactive”.

Turning to `Cc1ccc(NC(=O)CCC(=O)N2CCC(c3ccccc3)=N2)cc1S(=O)(=O)N1CCCCC1`, the Potency is 18.4 µM (active).

Consider `COc1ccc(/C=N/NC(=O)c2ccccc2)cc1OS(=O)(=O)c1ccccc1`, for which the Potency was 20.6 µM (active).

For the compound `COC(=O)c1c(NC(=O)CSc2nncs2)sc2c1CCCCC2`, the Potency was 0.231 µM (active).

Take `CCOC(=O)C1CCN(c2ncnc3c2c(-c2ccccc2)cn3-c2ccc(C)cc2)CC1`: the Potency result is “inactive”.

For `O=S1(=O)CSCS(=O)(=O)C1`, the Potency result is “inactive”.

Take `Cn1c(=O)c2c(nc(Br)n2CCSc2nc3ccccc3o2)n(C)c1=O`: the Potency result was “inactive”.

Consider `CCOc1ccc(NC(=O)CN(C)C(=O)CCSc2ccc(F)cc2)cc1OCC`, for which the Potency result is “inactive”.

Take `COc1ccc(C2=NN(C(C)=O)C(c3ccccc3)C2)cc1` (configuration not stated): the Potency result is “inactive”.

Consider `C#CCOCCOCCOCCNc1nc(N2CCOCC2)nc(N2CCN(C(=O)[C@H](Cc3ccc(O)cc3)n3cc(CCO)nn3)CC2)n1`, for which the Potency result is “inactive”.

With `COc1ccc(CCn2c(=N)c(C(=O)NCc3ccco3)cc3c(=O)n4cccc(C)c4nc32)cc1`, the Potency was 18.4 µM (active).

Turning to `COc1ccc(Cc2nnc(N/N=C/c3ccccc3O)[nH]c2=O)cc1OC`, the Potency was 10.3 µM (active).

Take `C[C@H]1COC(=O)[C@H](CC(=O)OC(C)(C)C)C/C=C\C[C@@H](CC(=O)N[C@H](CO)Cc2ccccc2)C(=O)N1`: the Potency result is “inactive”.

In the case of `O=C(C1=C[C@H](c2coc3ccccc3c2=O)C[C@H](OCc2ccc(CO)cc2)O1)N1CCOCC1`, the Potency result is “inactive”.

As to `Cc1nc2ccccc2c(=O)n1Cc1ccc([N+](=O)[O-])cc1`, the Potency result was “inactive”.

On to `c1ccc(CSc2ncnc3c2sc2nc(N4CCOCC4)c4c(c23)CCCC4)cc1`, for which the Potency result was “inactive”.

Turning to `COc1ccc(OCCCC(=O)Nc2cccc(S(=O)(=O)N3CCCCCC3)c2)cc1`, the Potency result is “inactive”.

`Cc1ccc(NC(=O)[C@H](Cc2ccccc2)NC(=O)C2CCNCC2)cc1`: the Potency entry was “inactive”.

As to `COc1ccccc1/C=N/Nc1nc(C)c(C(C)=O)s1`, the Potency entry is “inactive”.
